Assay results as given in PubChem BioAssay AID488969 (Vanderbilt High Throughput Screening Facility, 2010).
The full ranking holds about 110,000 compounds; the median of “z-score” is about -0.1, and the highest 2% start at about 2. This is one part of a sample in which the highest values are shown more often than they occur. Activity calls are given as the source filed them.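 Rule for the calls: active = z-score in the third read window above 3 or below -3; inactive = the rest.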

Molecular target: Metabotropic glutamate receptor 8 (Rattus norvegicus) (UniProt P70579)
Sequence (P70579 whole entry, looked up): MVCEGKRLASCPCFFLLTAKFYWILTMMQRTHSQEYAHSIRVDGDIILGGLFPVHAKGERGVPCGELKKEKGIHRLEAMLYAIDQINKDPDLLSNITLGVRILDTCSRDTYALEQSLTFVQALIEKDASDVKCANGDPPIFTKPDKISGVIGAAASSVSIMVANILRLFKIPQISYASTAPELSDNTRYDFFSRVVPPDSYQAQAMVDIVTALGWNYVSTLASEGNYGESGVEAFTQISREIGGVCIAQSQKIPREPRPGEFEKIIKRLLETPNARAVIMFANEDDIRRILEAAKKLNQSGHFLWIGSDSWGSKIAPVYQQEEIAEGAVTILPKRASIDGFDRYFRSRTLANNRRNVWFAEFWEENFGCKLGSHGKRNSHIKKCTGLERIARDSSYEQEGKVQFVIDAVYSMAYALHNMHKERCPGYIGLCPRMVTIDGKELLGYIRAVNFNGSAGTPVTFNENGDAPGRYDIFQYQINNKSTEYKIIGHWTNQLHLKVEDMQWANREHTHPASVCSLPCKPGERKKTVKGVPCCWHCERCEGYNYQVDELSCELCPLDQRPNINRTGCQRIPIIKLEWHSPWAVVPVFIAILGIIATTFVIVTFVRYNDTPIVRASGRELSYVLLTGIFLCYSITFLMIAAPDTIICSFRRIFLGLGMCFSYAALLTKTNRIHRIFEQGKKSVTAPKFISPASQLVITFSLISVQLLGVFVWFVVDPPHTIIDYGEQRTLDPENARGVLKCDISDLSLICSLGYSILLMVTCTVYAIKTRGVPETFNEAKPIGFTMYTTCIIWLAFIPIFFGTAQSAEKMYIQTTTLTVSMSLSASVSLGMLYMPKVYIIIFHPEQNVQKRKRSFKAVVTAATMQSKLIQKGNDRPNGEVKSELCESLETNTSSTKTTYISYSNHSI
Assay: mGluR8 Gi/Go-coupled signaling modulation – cell-based, rat, thallium flux, HTS, primary screen (AID 488969)
Details: HEK293 rat mGluR8, GIRK (G protein-gated inwardly rectifying potassium channel) thallium flux, FluoZin2; at 10 µM; stronger effect = higher value; submaximal glutamate (EC20) added with thallium

Row | SMILES | z-score
1 | NS(=O)(=O)c1ccc(CCN2C(=O)/C(=C\c3ccc(Cl)cc3)SC2=S)cc1 | 0.283
2 | O=C1C(Cl)=C(N2CCOCC2)C(=O)N1c1cccc(Cl)c1 | 13.9 (active)
3 | O=C(NCCc1ccccc1)c1ccco1 | -0.2
4 | O=C(CO/N=C/c1ccccc1O)N1CCc2ccccc21 | -0.0476
5 | CNc1nc(CCN2C(=O)c3ccccc3C2=O)cs1 | -0.0681
6 | COc1ccc(/C=C/C(=O)NCc2c(C)nn(C)c2C)cc1COc1ccc(Br)cc1 | -0.131
7 | CC(/C=N/NC(=O)c1cc(-c2ccc(Cl)cc2)nc2ccccc12)=C\c1ccco1 | 0.0726
8 | FC(F)(F)c1cccc(NC(=S)NC2CCCC2)c1 | 1.26
9 | O=C(Cc1ccccc1)NC(NC(=S)Nc1cc(Cl)ccc1Cl)C(Cl)(Cl)Cl (stereo unspecified) | -0.195
10 | Cc1ccc(-c2nc3ncccn3c2NC(=O)C2CC2)cc1 | 0.268
11 | Cc1cc(C)nc(NC(=O)CCC2CCCC2)c1 | -0.0409
12 | CCOC(=O)Cc1csc(NC(=S)NC(=O)CC(C)C)n1 | 1.27
13 | CCOC(=O)CC1ON(C)C(=O)N1c1ccc([N+](=O)[O-])cc1 (stereo unspecified) | 0.0464
14 | Cc1ccc(C)n1-c1ccc(N2CCOCC2)nc1 | -0.064
15 | Cn1c(=O)[nH]c(=O)c2c1nc(N1CCCCC1)n2CCCSc1nnnn1-c1ccccc1 | -0.187
16 | C[C@H](C(=O)C=[N+]=[N-])N1C(=O)c2ccccc2C1=O | -0.275
17 | O=C(c1cccc(F)c1)N1CCN(C(=O)c2cc(-c3ccc(Cl)cc3Cl)on2)CC1 | 3.48 (active)
18 | CCCc1[nH]nc2c1C(c1ccc(OCCN3CCOCC3)c(OCC)c1)C(C#N)=C(N)O2 (stereo unspecified) | -0.892
19 | Cn1c(C(=O)NCCN2CCc3ccccc3C2)cc2c(=O)n(C)c3ccccc3c21 | 2.7
20 | C/C(=N/NC(=O)c1ccc(O)cc1)c1cccc([N+](=O)[O-])c1 | -0.369
21 | CC(C)NC(=S)NN(c1ccccc1)c1ccccc1 | 2.38
22 | Cc1cs/c(=N\N=C\c2ccccc2)n1Cc1ccco1 | -0.431
23 | COc1cccc(-c2cc(C(=O)N3CCN(Cc4ccccc4)CC3)no2)c1 | 0.395
24 | CC(C)C(NS(=O)(=O)c1cccc2nsnc12)C(=O)NCc1ccc2c(c1)OCO2 (stereo unspecified) | -0.269

Row | SMILES | z-score
25 | Cc1nnc2n(Cc3ccccc3)c(=O)c3c4c(sc3n12)COC(C)(C)C4 | 0.198
26 | CC1CCN(CCCNC(=O)c2ccc(CSCc3cccc(Cl)c3)o2)CC1 | 0.509
27 | CN1CCOCCOCCN(C)C(=O)N2CCOCCOCCN(CCOCC2)C1=O | 1.25
28 | CCc1nnc(NC(=O)c2cc(-c3ccccc3)nn2-c2ccccc2)s1 | 0.27
29 | CC(CN1CCOCC1)OC(=O)C(C)(c1ccccc1)c1ccccc1 (stereo unspecified) | 0.383
30 | Cc1ccc(N(CC(=O)NCc2cccnc2)S(C)(=O)=O)cc1C | 0.196
31 | O=C(Nc1nnc(-c2ccc(Cl)cc2)o1)c1ccc(N2C(=O)CCC2=O)cc1 | 4.39 (active)
32 | CN(C)C(CNS(=O)(=O)c1ccc(Cl)cc1)c1cccnc1 (stereo unspecified) | -0.0299
33 | COc1ccc(NC(=O)C23CC4CC(C2)CC(n2cnc(Br)n2)(C4)C3)cc1Cl | -0.254
34 | Cn1ncc2c(=O)n(CC(=O)NC34CC5CC(CC(C5)C3)C4)cnc21 | -0.265
35 | S=C(Nc1ccc(Cl)cc1Cl)Nc1ccccc1Oc1ccccc1 | 4.54 (active)
36 | O=C1C(=O)N(CCO)C(c2ccccc2)/C1=C(\O)c1ccccc1 (stereo unspecified) | -0.284
37 | Cn1cccc1C(=O)N1CCN(c2cccc(C(F)(F)F)c2)CC1 | -0.386
38 | Cc1c(CN(C)CCc2ccccc2)c(=O)n(-c2ccccc2)n1C | -0.04
39 | CC(OC(=O)c1cc2sccc2n1C)C(=O)NCc1ccc2c(c1)OCO2 (stereo unspecified) | -0.018
40 | O=C(COC(=O)CCC1CCCC1)Nc1nc2c(F)c(F)c(F)cc2s1 | 2.48
41 | Cc1cc(C)c(CSc2ncc(-c3ccc([N+](=O)[O-])cc3)[nH]2)c(C)c1 | -0.26
42 | CC(C)(C)c1ccc(C(=O)NC(=S)Nn2cnnc2)cc1 | 3.11 (active)
43 | COc1ccc(C(=O)NC(=S)Nc2ccccc2N2CCCCC2)cc1[N+](=O)[O-] | 0.366
44 | CCOC(=O)C1CCN(C(=O)NC23CC4CC(CC(C4)C2)C3)CC1 | 3.31 (active)
45 | COc1ccc2c(c1)c(=O)oc1cc(OCC(=O)NC3CCCCC3)ccc12 | 0.0339
46 | OC1(c2ccc(OC(F)F)cc2)CSC(=Nc2cccnc2)N1C1CC1 (stereo unspecified) | -0.02
47 | CC(=O)N1CCC(N(CCN2CCOCC2)C(=S)Nc2cc(C)ccc2C)CC1 | -0.0971
48 | CC(C)C(=O)OCC(=O)Nc1ccc(N=Nc2ccccc2)cc1 | 10.5 (active)

Row | SMILES | z-score
49 | CC(Sc1nnc(-c2ccc(Cl)cc2Cl)n1Cc1ccccc1)C(=O)Nc1nccs1 (stereo unspecified) | -1.54
50 | COCCNC(=O)Cn1ncc2ccsc2c1=O | 2.25
51 | CCN(CC)CCNC(=O)C12CC3CC(C)(CC(C)(C3)C1)C2 | 0.873
52 | CC(CCc1ccccc1)NC(=O)C(Cc1ccccc1)NS(=O)(=O)c1cccs1 (stereo unspecified) | -0.446
53 | Cc1ccnc2nc(C(=O)Nc3ccc(N4CCOCC4)cc3)nn12 | 0.0976
54 | CC(=O)c1sc(Nc2nc3ccc(F)cc3s2)nc1C | 0.302
55 | C=CCn1c(-c2cccc(OC)c2)n[nH]c1=S | -0.21
56 | CC(=O)Oc1ccc2c(c1)cc(C)n2C | 0.458
57 | Cc1cccc(NC(=S)NNC(=O)c2sccc2C)c1 | 2.13
58 | N/C(=N\OC(=O)Cc1cccc2ccccc12)c1ccccn1 | 0.135
59 | O=C(NCc1ccccn1)C(F)(F)C(F)(F)C(=O)NCc1ccccn1 | -0.509
60 | O=C(c1ccc(Cl)c([N+](=O)[O-])c1)N1CCN(c2ccccn2)CC1 | -0.0404
61 | O=C(N/N=C/c1cccn1-c1ccc([N+](=O)[O-])cc1)C(O)c1ccccc1 (stereo unspecified) | 0.181
62 | N#Cc1c(-c2cccnc2)c2c([nH]c1=S)CCCC2 | -0.285
63 | COC(=O)c1ccccc1NC(=S)NC(=O)c1ccc2ccccc2c1 | 0.231
64 | Cc1cccc(CCNC(=O)C2CCC(CNc3c(N4CCCC4)c(=O)c3=O)CC2)c1 (stereo unspecified) | -0.262
65 | C/C(=N\NC(=O)c1ccc(C)cc1C)c1ccc(-n2ccnc2)cc1 | -0.0942
66 | C/C(=N\NC(=S)NCc1ccccc1)c1ccc(Cl)cc1 | 0.101
67 | CNS(=O)(=O)c1cc(C(=O)NCc2ccco2)ccc1Cl | 0.119
68 | CC1(C)CC(=O)c2cnc(NC(=O)CCc3ccccc3)nc2C1 | -0.267
69 | COc1cc(NC(=O)CSCc2cnn(-c3ccccc3)c2-n2cccc2)cc(OC)c1 | 7.86 (active)
70 | CC1CCN(S(=O)(=O)c2cc(C(=O)N3CCN(c4ncccn4)CC3)ccc2Br)CC1 | -0.827
71 | O=S(=O)(Cc1ccccc1Cl)CC(O)COc1ccccc1Cl (stereo unspecified) | -0.273
